Results on 1 sequence are retold here after publication PMC7862700, “An all-to-all approach to the identification of sequence-specific readers for epigenetic DNA modifications on cytosine”.

What all share (test): DAPPL (digital affinity profiling via proximity ligation, sequencing); 10 mM Tris-HCl pH 7.5, 50 mM NaCl, 1 mM DTT, 4% glycerol, room temperature, 30 min; GST-TFs on glutathione beads, 16-mer random dsDNA library, 0.1% formaldehyde crosslink after washing; high values mean tight binding
One experiment deals with T1, FLI1 (Homo sapiens, UniProt Q01543 1-452).
T1 sequence: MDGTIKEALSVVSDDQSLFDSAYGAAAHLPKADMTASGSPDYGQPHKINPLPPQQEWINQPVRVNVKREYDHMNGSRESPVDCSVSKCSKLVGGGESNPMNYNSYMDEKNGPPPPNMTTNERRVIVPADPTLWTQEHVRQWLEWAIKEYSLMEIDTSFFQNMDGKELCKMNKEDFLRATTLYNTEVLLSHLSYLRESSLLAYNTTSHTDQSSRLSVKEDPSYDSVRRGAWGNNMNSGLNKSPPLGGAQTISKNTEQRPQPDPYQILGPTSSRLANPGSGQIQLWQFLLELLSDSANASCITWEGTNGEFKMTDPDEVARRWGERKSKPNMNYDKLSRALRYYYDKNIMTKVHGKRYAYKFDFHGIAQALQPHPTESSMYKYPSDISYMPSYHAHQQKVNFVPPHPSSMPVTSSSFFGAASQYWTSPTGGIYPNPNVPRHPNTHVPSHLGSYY
Conditions: protein: recombinant; tags: N-terminal GST; dsDNA, one strand shown. The gist of the method: (§1)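 Binding signal is given per hexamer as its read frequency for a factor divided by its frequency in the tag-only sample. GST-fused human transcription factors were expressed in yeast, captured on glutathione beads, barcoded with DNA and pooled with that sample, then incubated with 200 nmole of a 16-mer random double-stranded DNA library in Tris/NaCl/DTT/glycerol buffer for 30 min at room temperature. The pools were then washed, crosslinked, proximity-ligated, amplified by PCR and sequenced on an Illumina NextSeq500.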

For another experiment, the target named is T2, ELK1 (Homo sapiens, UniProt P19419 1-428).
T2 sequence: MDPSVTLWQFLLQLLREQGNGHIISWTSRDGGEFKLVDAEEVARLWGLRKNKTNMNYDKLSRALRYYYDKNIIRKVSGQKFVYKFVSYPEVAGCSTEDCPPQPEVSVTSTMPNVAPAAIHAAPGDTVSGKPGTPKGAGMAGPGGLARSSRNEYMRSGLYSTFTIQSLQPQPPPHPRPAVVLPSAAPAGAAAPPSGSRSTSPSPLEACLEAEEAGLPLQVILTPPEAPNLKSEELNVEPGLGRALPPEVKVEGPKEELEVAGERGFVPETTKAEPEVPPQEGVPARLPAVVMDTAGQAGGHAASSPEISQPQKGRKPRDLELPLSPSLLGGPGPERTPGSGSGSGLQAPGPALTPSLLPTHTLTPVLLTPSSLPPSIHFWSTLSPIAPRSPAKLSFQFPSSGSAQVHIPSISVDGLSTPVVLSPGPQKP
Conditions: protein: recombinant; tags: N-terminal GST; dsDNA, one strand shown. The gist of the method: as §1

The target in another experiment is T3, GABPA (Homo sapiens, UniProt Q06546 1-454).
T3 sequence: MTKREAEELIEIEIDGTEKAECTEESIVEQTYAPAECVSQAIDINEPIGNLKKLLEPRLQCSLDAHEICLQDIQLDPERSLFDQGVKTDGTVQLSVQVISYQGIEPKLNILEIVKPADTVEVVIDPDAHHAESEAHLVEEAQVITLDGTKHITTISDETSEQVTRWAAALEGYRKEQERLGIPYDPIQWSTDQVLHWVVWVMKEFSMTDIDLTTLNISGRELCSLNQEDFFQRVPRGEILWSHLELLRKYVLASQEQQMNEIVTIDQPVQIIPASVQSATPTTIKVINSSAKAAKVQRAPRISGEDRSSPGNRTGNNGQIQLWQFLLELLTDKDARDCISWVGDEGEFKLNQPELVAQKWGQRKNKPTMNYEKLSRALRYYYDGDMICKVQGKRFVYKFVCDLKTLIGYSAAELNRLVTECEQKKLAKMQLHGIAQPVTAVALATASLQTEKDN
The settings on record: protein: recombinant; tags: N-terminal GST; dsDNA, one strand shown. The gist of the method: as §1

In another experiment the target is T4, ERG (Homo sapiens, UniProt P11308 1-479).
T4 sequence: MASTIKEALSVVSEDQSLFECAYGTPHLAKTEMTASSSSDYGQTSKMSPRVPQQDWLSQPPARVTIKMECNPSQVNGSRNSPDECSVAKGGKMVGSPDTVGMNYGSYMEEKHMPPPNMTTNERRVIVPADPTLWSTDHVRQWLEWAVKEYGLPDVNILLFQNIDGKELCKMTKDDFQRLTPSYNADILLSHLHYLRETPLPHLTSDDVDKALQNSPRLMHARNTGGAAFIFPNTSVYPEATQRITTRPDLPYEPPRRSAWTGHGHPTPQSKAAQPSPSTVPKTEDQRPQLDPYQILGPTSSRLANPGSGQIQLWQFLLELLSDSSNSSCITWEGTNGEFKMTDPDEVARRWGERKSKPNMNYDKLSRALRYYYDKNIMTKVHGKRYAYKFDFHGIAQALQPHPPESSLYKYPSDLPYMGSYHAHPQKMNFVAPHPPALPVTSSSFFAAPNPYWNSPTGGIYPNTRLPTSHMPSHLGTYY
The settings on record: protein: recombinant; tags: N-terminal GST; dsDNA, one strand shown. The gist of the method: as §1

In a further experiment the target is ELF1 (Homo sapiens, UniProt P32519 1-619). Conditions: protein: recombinant; tags: N-terminal GST; dsDNA, one strand shown. Put shortly:
as §1

The target of the next experiment is T5, EHF (Homo sapiens, UniProt Q9NZC4 1-300).
T5 sequence: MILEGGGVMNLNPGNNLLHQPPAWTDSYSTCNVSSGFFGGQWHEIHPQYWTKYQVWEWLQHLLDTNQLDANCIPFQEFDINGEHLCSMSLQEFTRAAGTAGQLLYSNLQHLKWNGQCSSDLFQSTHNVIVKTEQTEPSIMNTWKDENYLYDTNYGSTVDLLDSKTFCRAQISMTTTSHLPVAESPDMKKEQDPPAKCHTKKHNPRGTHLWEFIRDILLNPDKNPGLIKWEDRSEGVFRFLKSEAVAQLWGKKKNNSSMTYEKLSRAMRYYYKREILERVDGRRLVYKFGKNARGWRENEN
The settings on record: protein: recombinant; tags: N-terminal GST; dsDNA, one strand shown. Put shortly:
as §1

A further experiment deals with SPIB (Homo sapiens, UniProt Q01892 1-262). The settings on record: protein: recombinant; tags: N-terminal GST; dsDNA, one strand shown. Put shortly: as §1
Sequence of SPIB (Q01892 whole entry): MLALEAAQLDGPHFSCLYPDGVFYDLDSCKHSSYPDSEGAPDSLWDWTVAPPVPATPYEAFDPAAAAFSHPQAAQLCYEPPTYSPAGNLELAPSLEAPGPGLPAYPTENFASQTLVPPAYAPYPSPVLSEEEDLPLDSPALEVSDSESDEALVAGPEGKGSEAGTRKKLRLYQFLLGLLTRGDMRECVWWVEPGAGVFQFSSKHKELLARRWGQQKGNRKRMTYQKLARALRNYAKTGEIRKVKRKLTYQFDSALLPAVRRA
A further experiment has as its target T6, ELK3 (Homo sapiens, UniProt P41970 1-407).
T6 sequence: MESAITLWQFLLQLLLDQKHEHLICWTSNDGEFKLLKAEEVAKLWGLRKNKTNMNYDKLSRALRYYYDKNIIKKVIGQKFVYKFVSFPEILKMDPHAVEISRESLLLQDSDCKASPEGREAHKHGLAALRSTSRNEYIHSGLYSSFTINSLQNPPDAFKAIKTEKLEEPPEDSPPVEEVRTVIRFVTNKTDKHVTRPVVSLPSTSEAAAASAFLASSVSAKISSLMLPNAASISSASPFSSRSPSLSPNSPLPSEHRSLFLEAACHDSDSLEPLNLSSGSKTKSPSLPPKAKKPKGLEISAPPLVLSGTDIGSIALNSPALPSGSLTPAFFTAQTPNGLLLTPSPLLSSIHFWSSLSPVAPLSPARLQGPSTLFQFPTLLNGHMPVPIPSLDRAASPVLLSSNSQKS
The settings on record: protein: recombinant; tags: N-terminal GST; dsDNA, one strand shown. The gist of the method:
as §1

The next experiment has as its target T7, FEV (Homo sapiens, UniProt Q99581 1-238).
T7 sequence: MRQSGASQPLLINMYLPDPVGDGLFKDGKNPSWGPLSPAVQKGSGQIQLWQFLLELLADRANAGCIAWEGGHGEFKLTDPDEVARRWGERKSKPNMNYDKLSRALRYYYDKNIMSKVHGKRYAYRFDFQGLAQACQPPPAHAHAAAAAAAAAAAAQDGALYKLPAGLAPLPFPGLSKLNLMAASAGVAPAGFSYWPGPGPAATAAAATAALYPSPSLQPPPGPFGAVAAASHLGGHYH
The settings on record: protein: recombinant; tags: N-terminal GST; dsDNA, one strand shown. Put shortly: as §1

In another experiment the target is ETV5 (Homo sapiens, UniProt P41161 1-510). The settings on record: protein: recombinant; tags: N-terminal GST; dsDNA, one strand shown. Put shortly:
as §1

The target of the next experiment is HSF1 (Homo sapiens, UniProt Q00613 1-529). The settings on record: protein: recombinant; tags: N-terminal GST; chain copies: 3; dsDNA, one strand shown. The gist of the method:
as §1

The target in another experiment is T8, SPIC (Homo sapiens, UniProt Q8N5J4 1-248).
T8 sequence: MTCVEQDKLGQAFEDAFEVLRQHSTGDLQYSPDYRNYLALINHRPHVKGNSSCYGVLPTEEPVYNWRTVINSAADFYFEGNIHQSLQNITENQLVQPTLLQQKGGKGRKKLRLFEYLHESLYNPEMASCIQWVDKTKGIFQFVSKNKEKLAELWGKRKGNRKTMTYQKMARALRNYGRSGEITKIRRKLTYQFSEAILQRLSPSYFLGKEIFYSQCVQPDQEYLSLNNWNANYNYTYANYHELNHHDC
The settings on record: protein: recombinant; tags: N-terminal GST; dsDNA, one strand shown. Put shortly:
as §1

For another experiment, the target named is ELF4 (Homo sapiens, UniProt Q99607 1-663). Conditions: protein: recombinant; tags: N-terminal GST; dsDNA, one strand shown. The gist of the method:
as §1

A further experiment addresses T9, ELK4 (Homo sapiens, UniProt P28324-2 1-405).
T9 sequence: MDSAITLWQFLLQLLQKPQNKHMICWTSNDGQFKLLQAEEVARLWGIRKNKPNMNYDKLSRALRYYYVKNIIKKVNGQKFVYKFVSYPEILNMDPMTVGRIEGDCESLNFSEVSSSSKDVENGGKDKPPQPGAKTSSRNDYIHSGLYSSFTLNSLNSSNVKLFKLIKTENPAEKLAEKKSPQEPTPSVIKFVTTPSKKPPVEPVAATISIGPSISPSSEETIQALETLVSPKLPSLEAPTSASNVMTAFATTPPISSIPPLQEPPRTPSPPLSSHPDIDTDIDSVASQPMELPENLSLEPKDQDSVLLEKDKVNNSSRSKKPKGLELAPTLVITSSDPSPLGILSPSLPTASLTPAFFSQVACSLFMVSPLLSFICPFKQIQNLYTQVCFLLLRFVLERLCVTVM
Conditions: protein: recombinant; tags: N-terminal GST; dsDNA, one strand shown. The gist of the method: as §1

Another experiment has as its target T10, ETV2 (Homo sapiens, UniProt O00321 1-342).
T10 sequence: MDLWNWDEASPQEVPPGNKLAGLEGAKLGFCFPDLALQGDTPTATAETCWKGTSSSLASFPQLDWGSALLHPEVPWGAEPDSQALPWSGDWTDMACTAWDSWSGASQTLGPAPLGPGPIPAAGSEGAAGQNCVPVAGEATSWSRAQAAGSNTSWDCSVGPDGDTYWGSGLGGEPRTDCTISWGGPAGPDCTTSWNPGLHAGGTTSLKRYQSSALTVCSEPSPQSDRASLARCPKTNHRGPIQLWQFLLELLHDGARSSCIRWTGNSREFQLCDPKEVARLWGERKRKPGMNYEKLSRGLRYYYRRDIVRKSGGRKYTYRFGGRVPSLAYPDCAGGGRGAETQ
The settings on record: protein: recombinant; tags: N-terminal GST; dsDNA, one strand shown. The gist of the method: as §1

The target in the next experiment is T11, ELF3 (Homo sapiens, UniProt P78545 1-371).
T11 sequence: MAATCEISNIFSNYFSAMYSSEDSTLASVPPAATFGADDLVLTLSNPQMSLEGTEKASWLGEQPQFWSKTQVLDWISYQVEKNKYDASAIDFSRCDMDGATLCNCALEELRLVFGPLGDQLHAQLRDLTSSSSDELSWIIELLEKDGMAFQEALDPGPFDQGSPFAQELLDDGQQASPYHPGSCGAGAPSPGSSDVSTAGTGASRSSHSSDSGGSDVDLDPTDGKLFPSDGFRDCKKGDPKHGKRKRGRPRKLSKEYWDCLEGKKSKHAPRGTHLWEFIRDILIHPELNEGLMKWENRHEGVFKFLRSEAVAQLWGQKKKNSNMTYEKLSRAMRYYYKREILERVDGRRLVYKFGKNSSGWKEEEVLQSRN
Conditions: protein: recombinant; tags: N-terminal GST; dsDNA, one strand shown. The gist of the method: as §1

For the next experiment, the target named is CRX (Homo sapiens, UniProt O43186 1-299). The settings on record: protein: recombinant; tags: N-terminal GST; dsDNA, one strand shown. The gist of the method: as §1
Sequence of CRX (O43186 whole entry): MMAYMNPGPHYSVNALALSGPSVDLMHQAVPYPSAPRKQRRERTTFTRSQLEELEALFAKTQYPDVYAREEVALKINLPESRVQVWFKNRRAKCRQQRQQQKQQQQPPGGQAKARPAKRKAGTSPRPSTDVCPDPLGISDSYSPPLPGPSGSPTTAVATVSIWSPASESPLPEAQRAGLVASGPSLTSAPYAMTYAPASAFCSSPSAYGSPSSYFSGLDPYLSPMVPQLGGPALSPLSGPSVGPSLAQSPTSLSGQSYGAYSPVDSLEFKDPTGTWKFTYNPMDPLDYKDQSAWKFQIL
For a further experiment, the target named is ETV1 (Homo sapiens, UniProt P50549 1-477). The settings on record: protein: recombinant; tags: N-terminal GST; dsDNA, one strand shown. The gist of the method:
as §1

Sequence of ETV1 (P50549 whole entry): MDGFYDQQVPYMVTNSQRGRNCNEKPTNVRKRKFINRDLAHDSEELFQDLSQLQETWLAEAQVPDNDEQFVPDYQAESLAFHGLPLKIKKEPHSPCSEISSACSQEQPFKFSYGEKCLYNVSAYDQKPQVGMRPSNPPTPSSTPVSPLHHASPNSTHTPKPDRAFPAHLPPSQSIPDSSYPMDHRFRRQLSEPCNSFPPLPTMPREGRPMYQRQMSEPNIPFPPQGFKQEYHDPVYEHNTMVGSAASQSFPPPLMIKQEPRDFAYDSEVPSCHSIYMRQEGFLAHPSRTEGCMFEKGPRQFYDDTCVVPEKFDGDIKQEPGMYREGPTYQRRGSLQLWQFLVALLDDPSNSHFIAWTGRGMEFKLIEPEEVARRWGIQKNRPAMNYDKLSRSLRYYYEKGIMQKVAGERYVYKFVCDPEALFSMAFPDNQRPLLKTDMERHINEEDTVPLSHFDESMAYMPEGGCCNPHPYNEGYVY
Sequence of HSF1 (Q00613 whole entry): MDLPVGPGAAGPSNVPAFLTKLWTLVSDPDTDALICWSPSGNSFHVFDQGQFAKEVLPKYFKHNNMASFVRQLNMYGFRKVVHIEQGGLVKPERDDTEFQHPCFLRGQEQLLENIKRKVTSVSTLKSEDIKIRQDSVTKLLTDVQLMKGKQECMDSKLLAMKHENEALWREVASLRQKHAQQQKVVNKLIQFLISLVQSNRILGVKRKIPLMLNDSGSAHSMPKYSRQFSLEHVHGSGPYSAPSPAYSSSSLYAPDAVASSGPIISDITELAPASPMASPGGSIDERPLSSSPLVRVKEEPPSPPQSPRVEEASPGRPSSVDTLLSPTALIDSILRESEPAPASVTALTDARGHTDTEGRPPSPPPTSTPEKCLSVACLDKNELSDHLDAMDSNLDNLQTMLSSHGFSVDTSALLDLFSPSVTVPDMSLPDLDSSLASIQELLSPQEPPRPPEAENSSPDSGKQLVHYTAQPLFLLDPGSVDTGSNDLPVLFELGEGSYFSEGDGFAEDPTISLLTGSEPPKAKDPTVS
Sequence of ELF4 (Q99607 whole entry): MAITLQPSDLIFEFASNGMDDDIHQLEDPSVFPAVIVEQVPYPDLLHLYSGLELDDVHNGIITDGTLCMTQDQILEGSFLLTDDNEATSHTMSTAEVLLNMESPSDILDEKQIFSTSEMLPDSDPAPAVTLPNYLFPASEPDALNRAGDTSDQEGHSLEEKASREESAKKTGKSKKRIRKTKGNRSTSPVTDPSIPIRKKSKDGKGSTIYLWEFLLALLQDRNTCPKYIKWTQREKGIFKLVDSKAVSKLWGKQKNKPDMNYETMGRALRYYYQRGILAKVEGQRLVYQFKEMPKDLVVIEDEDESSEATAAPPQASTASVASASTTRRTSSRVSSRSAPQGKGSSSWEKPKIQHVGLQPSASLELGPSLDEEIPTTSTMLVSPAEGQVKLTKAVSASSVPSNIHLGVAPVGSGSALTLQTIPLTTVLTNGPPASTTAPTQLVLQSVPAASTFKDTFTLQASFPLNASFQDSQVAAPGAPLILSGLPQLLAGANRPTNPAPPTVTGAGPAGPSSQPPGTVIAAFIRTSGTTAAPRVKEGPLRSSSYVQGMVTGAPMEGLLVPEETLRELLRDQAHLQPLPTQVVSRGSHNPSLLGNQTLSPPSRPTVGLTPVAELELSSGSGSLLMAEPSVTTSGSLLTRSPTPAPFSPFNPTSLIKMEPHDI
Sequence of ETV5 (P41161 whole entry): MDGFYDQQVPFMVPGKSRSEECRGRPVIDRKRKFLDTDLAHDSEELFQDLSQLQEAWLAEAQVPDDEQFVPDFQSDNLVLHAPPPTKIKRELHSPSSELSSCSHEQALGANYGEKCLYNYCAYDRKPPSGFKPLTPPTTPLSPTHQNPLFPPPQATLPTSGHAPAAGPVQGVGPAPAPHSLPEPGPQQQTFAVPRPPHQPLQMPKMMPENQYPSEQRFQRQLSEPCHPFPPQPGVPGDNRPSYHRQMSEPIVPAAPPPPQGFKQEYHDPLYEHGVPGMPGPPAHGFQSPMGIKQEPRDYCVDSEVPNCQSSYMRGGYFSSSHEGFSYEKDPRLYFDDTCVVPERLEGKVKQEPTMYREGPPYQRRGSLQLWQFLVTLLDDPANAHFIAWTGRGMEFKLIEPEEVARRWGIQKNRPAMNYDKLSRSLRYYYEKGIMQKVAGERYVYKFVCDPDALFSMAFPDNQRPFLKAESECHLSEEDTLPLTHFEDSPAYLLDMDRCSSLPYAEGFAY
Sequence of ELF1 (P32519 whole entry): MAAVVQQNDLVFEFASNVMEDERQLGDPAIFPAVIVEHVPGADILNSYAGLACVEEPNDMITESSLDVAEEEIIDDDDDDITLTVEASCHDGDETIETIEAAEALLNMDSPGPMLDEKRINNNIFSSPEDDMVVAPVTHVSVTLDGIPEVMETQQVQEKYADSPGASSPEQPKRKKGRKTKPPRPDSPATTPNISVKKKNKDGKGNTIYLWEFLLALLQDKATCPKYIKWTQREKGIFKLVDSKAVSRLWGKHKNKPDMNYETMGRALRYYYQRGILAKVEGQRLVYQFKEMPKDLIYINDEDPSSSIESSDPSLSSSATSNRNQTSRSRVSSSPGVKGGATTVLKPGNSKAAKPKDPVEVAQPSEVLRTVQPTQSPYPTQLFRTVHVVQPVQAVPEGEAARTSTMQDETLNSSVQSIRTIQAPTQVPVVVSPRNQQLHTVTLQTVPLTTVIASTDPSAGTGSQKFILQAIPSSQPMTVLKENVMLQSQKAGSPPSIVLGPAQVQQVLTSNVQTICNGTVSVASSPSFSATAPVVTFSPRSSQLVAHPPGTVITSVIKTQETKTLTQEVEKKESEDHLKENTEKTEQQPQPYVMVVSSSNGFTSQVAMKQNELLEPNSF

Take GATATT: the binding signal was 1.11 fold enrichment (6-mer frequency, TF over GST control) in the experiment with FLI1; 1.17 fold enrichment (6-mer frequency, TF over GST control) in the experiment with ELK1; 1.06 fold enrichment (6-mer frequency, TF over GST control) in the experiment with GABPA; 1.12 fold enrichment (6-mer frequency, TF over GST control) in the experiment with ERG; 1.13 fold enrichment (6-mer frequency, TF over GST control) with ELF1; 1.12 fold enrichment (6-mer frequency, TF over GST control) with EHF. The binding signal is 1.13 fold enrichment (6-mer frequency, TF over GST control) with SPIB; 1 fold enrichment (6-mer frequency, TF over GST control) with ELK3; 1.04 fold enrichment (6-mer frequency, TF over GST control) with FEV; 1.14 fold enrichment (6-mer frequency, TF over GST control) in the experiment with ETV5; 1.18 fold enrichment (6-mer frequency, TF over GST control) with HSF1; 1.12 fold enrichment (6-mer frequency, TF over GST control) in the experiment with SPIC. Moreover, the binding signal was 1.12 fold enrichment (6-mer frequency, TF over GST control) with ELF4; 1.15 fold enrichment (6-mer frequency, TF over GST control) in the experiment with ELK4; 1.24 fold enrichment (6-mer frequency, TF over GST control) in the experiment with ETV2; 1.07 fold enrichment (6-mer frequency, TF over GST control) with ELF3; 1.31 fold enrichment (6-mer frequency, TF over GST control) with CRX; 1.1 fold enrichment (6-mer frequency, TF over GST control) with ETV1.
